Legend:
Test in all cases: DAPPL (digital affinity profiling via proximity ligation, sequencing); 10 mM Tris-HCl pH 7.5, 50 mM NaCl, 1 mM DTT, 4% glycerol, room temperature, 30 min; GST-TFs on glutathione beads, 16-mer random dsDNA library, 0.1% formaldehyde crosslink after washing; high values mean tight binding
[1] = target: T1, FEV (Homo sapiens, UniProt Q99581 1-238); details: protein: recombinant; tags: N-terminal GST; dsDNA, one strand shown
T1 sequence: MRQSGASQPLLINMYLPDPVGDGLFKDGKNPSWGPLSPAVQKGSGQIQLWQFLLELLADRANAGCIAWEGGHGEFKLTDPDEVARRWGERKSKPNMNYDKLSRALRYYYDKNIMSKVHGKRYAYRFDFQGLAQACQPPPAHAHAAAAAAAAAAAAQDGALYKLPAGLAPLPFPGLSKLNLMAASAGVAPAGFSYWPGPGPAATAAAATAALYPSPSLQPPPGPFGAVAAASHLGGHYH
Procedure, shortened: (§1)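 In yeast, human transcription factors were expressed with a GST fusion, then pulled down on glutathione beads and given DNA barcodes. Pooled with a tag-only sample, they were exposed to 200 nmole of a 16-mer random double-stranded DNA library (Tris/NaCl/DTT/glycerol buffer, room temperature, 30 min), washed, crosslinked with 0.1% formaldehyde, proximity-ligated using BsaI/T4 ligase for 1 h at 37 °C, PCR-amplified and read on an Illumina NextSeq500. Each hexamer's frequency of reads for a factor, divided by the matching frequency for the tag-only sample, gives the binding signal.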

[2] = target: ETV5 (Homo sapiens, UniProt P41161 1-510); details: protein: recombinant; tags: N-terminal GST; dsDNA, one strand shown
Procedure, shortened: as §1

[3] = target: HSF1 (Homo sapiens, UniProt Q00613 1-529); details: protein: recombinant; tags: N-terminal GST; chain copies: 3; dsDNA, one strand shown
Procedure, shortened: as §1

[4] = target: T2, SPIC (Homo sapiens, UniProt Q8N5J4 1-248); details: protein: recombinant; tags: N-terminal GST; dsDNA, one strand shown
T2 sequence: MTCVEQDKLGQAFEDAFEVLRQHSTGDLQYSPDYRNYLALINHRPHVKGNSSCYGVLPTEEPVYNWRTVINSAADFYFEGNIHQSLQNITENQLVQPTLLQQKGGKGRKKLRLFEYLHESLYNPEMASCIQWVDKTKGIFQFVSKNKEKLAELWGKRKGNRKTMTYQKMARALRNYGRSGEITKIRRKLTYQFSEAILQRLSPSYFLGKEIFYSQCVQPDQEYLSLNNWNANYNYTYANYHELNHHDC
Procedure, shortened: as §1

[5] = target: ELF4 (Homo sapiens, UniProt Q99607 1-663); details: protein: recombinant; tags: N-terminal GST; dsDNA, one strand shown
Procedure, shortened: as §1

[6] = target: T3, ELK4 (Homo sapiens, UniProt P28324-2 1-405); details: protein: recombinant; tags: N-terminal GST; dsDNA, one strand shown
T3 sequence: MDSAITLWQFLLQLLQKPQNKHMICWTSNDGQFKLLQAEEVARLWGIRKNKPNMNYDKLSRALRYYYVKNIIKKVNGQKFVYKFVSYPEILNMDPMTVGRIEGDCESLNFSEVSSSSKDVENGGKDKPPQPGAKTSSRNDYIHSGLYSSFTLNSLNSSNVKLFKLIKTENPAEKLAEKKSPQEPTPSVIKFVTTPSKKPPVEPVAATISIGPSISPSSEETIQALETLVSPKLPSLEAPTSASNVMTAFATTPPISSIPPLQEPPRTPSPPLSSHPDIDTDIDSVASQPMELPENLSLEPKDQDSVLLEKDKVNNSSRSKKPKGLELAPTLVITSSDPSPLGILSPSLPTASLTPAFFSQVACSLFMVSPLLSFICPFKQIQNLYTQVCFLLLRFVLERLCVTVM
Procedure, shortened: as §1

[7] = target: T4, ETV2 (Homo sapiens, UniProt O00321 1-342); details: protein: recombinant; tags: N-terminal GST; dsDNA, one strand shown
T4 sequence: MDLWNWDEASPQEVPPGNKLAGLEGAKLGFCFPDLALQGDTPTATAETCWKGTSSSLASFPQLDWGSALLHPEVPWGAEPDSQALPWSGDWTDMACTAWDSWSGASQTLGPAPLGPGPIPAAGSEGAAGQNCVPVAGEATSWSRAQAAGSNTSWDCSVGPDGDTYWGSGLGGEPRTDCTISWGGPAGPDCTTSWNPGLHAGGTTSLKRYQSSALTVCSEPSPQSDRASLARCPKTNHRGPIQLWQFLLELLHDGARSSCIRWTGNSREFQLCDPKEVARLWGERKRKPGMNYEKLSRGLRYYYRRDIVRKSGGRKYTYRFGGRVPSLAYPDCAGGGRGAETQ
Procedure, shortened: as §1

[8] = target: T5, ELF3 (Homo sapiens, UniProt P78545 1-371); details: protein: recombinant; tags: N-terminal GST; dsDNA, one strand shown
T5 sequence: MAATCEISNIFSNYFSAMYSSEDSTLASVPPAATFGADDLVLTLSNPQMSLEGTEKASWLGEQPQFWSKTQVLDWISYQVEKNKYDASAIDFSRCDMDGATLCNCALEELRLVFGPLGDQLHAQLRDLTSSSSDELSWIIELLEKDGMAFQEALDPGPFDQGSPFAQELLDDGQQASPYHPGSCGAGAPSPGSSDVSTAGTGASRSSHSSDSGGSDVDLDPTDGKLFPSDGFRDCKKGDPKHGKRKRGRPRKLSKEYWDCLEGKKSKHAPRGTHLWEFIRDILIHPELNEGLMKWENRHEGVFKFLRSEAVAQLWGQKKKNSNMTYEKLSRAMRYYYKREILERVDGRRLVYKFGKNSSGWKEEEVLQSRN
Procedure, shortened: as §1

[9] = target: CRX (Homo sapiens, UniProt O43186 1-299); details: protein: recombinant; tags: N-terminal GST; dsDNA, one strand shown
Procedure, shortened: as §1

[10] = target: ETV1 (Homo sapiens, UniProt P50549 1-477); details: protein: recombinant; tags: N-terminal GST; dsDNA, one strand shown
Procedure, shortened: as §1

[11] = target: T6, ERF (Homo sapiens, UniProt P50548 1-548); details: protein: recombinant; tags: N-terminal GST; dsDNA, one strand shown
T6 sequence: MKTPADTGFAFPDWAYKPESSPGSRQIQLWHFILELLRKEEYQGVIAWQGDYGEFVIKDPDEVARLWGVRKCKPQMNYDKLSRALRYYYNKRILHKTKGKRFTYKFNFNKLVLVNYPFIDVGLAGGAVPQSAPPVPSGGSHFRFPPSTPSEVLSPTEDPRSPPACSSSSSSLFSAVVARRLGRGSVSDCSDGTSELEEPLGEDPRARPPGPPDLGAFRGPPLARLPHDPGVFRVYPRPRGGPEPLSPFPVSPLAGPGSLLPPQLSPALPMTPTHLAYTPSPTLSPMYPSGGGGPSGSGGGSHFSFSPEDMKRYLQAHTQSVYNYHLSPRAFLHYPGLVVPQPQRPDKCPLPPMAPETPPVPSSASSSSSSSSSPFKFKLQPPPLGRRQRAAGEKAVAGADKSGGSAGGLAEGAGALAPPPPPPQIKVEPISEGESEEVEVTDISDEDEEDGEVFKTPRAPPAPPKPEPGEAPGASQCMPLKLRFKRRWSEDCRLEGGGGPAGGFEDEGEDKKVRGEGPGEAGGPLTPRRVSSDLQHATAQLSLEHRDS
Procedure, shortened: as §1

[12] = target: T7, ETV3L (Homo sapiens, UniProt Q6ZN32 1-361); details: protein: recombinant; tags: N-terminal GST; dsDNA, one strand shown
T7 sequence: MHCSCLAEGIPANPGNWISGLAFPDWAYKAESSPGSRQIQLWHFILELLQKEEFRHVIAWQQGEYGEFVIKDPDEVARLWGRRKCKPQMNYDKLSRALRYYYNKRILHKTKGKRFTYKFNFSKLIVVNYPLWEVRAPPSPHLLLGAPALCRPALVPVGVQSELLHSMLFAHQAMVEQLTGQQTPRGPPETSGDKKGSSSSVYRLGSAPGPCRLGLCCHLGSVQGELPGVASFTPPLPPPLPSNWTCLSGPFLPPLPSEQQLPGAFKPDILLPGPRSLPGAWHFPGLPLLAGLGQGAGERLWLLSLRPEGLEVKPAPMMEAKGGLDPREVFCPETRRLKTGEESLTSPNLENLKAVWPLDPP
Procedure, shortened: as §1

[13] = target: T8, ETS2 (Homo sapiens, UniProt P15036 1-469); details: protein: recombinant; tags: N-terminal GST; dsDNA, one strand shown
T8 sequence: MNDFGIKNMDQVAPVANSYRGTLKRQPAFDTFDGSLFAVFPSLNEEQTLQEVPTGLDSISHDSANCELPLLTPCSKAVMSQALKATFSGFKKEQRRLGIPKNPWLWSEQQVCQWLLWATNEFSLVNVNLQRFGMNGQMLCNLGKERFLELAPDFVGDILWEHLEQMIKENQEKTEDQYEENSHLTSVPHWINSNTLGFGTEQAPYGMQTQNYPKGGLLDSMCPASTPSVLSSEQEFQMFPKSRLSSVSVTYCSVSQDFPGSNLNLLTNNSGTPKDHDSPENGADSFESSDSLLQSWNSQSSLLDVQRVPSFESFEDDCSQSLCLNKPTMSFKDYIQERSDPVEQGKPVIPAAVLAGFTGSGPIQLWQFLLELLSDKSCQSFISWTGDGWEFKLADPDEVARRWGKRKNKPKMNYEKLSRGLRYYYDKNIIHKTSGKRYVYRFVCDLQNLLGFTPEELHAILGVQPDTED
Procedure, shortened: as §1

[14] = target: T9, SPDEF (Homo sapiens, UniProt O95238 1-335); details: protein: recombinant; tags: N-terminal GST; dsDNA, one strand shown
T9 sequence: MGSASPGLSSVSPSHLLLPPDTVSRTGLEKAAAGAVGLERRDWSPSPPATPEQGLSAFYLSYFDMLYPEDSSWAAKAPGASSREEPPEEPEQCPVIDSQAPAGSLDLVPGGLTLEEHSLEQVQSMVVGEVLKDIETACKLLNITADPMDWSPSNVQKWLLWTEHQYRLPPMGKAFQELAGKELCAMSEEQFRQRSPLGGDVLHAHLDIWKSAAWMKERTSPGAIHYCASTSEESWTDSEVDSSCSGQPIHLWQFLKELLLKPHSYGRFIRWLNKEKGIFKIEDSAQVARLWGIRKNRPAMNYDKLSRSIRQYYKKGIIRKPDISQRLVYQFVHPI
Procedure, shortened: as §1

[15] = target: T10, ETV7 (Homo sapiens, UniProt Q9Y603 1-341); details: protein: recombinant; tags: N-terminal GST; dsDNA, one strand shown
T10 sequence: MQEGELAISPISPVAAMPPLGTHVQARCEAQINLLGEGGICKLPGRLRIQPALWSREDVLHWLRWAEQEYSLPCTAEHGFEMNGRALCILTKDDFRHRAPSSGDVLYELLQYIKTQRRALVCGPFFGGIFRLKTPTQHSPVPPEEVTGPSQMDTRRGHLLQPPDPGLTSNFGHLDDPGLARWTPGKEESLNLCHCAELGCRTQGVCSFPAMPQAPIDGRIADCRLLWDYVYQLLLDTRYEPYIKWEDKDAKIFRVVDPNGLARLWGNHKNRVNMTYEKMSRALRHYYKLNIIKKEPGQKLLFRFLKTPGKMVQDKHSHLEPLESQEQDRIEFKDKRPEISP
Procedure, shortened: as §1

[16] = target: T11, ELF5 (Homo sapiens, UniProt Q9UKW6-2 1-255); details: protein: recombinant; tags: N-terminal GST; dsDNA, one strand shown
T11 sequence: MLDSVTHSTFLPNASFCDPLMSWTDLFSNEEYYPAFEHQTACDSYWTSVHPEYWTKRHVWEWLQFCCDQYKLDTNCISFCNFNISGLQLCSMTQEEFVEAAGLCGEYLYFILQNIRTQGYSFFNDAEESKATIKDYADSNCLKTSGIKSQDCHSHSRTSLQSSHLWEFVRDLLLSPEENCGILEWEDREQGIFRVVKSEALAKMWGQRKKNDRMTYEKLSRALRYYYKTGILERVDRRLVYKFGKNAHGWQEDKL
Procedure, shortened: as §1

[17] = target: T12, ETV3 (Homo sapiens, UniProt P41162-2 1-143); details: protein: recombinant; tags: N-terminal GST; dsDNA, one strand shown
T12 sequence: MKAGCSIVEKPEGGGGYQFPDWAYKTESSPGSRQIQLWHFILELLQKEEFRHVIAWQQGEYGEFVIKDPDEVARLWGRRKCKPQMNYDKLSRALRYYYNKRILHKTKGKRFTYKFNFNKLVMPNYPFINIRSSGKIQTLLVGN
Procedure, shortened: as §1

[18] = target: ETV6 (Homo sapiens, UniProt P41212 1-452); details: protein: recombinant; tags: N-terminal GST; dsDNA, one strand shown
Procedure, shortened: as §1

Chain of ETV5 (P41161 whole entry): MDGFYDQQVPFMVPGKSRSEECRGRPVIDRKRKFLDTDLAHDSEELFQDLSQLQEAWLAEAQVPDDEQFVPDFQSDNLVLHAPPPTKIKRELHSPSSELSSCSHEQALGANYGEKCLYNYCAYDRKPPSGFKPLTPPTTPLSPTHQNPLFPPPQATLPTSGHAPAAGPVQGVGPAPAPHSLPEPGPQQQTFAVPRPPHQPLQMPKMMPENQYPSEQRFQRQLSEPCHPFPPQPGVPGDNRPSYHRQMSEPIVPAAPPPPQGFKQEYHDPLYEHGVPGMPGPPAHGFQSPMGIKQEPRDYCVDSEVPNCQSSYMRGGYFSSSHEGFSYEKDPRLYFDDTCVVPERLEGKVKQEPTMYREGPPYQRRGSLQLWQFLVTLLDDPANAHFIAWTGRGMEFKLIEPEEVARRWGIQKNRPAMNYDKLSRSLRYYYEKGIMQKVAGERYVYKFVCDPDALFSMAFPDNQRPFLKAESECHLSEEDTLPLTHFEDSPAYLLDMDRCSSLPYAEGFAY
Chain of ETV1 (P50549 whole entry): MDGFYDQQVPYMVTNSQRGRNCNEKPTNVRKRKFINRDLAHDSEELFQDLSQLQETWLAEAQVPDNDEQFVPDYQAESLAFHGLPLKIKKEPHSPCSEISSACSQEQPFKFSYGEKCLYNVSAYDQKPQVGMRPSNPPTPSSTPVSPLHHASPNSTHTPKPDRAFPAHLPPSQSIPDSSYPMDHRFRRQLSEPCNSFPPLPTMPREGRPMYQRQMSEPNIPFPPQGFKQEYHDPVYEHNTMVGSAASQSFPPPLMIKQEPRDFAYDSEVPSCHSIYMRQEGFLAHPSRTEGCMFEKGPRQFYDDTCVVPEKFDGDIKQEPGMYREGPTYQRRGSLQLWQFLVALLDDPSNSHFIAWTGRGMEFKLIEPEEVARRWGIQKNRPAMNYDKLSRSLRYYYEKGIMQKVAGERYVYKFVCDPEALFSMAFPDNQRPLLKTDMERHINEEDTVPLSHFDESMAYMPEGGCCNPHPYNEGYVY
Chain of ETV6 (P41212 whole entry): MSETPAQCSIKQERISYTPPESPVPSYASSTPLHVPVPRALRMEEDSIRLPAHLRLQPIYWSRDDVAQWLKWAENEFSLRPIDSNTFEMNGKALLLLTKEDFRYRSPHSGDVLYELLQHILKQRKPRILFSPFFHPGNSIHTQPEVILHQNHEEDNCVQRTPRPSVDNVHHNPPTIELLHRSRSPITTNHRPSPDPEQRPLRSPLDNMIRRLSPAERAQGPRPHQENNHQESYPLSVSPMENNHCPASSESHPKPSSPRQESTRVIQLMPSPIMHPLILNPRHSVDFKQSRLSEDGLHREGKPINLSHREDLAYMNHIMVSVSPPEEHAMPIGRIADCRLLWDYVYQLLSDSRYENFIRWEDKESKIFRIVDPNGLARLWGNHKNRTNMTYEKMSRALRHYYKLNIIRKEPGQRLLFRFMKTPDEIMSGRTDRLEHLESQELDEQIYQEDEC
Chain of CRX (O43186 whole entry): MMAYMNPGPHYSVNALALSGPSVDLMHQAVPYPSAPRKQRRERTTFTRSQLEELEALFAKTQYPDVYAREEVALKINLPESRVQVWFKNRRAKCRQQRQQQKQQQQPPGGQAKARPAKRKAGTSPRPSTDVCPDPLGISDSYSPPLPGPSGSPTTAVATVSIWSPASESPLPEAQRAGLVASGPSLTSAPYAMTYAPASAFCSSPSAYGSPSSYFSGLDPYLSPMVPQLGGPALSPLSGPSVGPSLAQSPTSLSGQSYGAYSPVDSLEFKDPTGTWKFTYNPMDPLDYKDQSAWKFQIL
Chain of HSF1 (Q00613 whole entry): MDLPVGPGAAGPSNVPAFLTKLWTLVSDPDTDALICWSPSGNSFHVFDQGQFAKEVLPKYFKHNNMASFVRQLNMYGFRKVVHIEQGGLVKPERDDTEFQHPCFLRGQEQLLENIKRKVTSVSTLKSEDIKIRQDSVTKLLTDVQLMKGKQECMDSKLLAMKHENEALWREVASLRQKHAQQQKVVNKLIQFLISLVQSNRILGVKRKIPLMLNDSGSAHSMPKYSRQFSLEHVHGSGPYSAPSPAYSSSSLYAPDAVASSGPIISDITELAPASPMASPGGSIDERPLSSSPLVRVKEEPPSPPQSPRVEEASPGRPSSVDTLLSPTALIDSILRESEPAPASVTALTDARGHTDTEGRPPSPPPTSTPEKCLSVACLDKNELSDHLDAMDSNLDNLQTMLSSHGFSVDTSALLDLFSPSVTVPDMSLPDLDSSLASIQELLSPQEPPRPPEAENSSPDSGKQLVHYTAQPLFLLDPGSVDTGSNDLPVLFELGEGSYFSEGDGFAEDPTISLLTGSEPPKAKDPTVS
Chain of ELF4 (Q99607 whole entry): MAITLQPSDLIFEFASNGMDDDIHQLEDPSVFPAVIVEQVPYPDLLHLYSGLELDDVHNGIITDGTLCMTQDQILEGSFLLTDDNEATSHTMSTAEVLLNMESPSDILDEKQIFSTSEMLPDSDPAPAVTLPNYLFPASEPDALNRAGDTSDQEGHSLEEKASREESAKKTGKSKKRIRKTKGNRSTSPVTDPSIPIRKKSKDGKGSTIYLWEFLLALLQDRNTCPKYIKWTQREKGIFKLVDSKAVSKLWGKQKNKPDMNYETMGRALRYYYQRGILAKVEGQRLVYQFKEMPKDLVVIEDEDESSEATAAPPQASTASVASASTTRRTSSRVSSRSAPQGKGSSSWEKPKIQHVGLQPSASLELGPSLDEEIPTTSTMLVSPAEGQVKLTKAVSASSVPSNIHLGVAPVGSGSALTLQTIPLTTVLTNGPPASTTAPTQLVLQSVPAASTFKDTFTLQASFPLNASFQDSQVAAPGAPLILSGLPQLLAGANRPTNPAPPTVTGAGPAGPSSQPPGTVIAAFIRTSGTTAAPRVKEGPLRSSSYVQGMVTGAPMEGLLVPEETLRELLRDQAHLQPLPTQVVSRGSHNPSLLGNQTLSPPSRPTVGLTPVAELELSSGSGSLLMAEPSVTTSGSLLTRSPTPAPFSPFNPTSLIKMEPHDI

TTCTGT
binding signal [1]: 1.27 fold enrichment (6-mer frequency, TF over GST control)
binding signal [2]: 1.26 fold enrichment (6-mer frequency, TF over GST control)
binding signal [3]: 1.6 fold enrichment (6-mer frequency, TF over GST control)
binding signal [4]: 1.41 fold enrichment (6-mer frequency, TF over GST control)
binding signal [5]: 1.3 fold enrichment (6-mer frequency, TF over GST control)
binding signal [6]: 1.5 fold enrichment (6-mer frequency, TF over GST control)
binding signal [7]: 1.35 fold enrichment (6-mer frequency, TF over GST control)
binding signal [8]: 1.24 fold enrichment (6-mer frequency, TF over GST control)
binding signal [9]: 1.31 fold enrichment (6-mer frequency, TF over GST control)
binding signal [10]: 1.32 fold enrichment (6-mer frequency, TF over GST control)
binding signal [11]: 1.39 fold enrichment (6-mer frequency, TF over GST control)
binding signal [12]: 1.42 fold enrichment (6-mer frequency, TF over GST control)
binding signal [13]: 1.29 fold enrichment (6-mer frequency, TF over GST control)
binding signal [14]: 1.15 fold enrichment (6-mer frequency, TF over GST control)
binding signal [15]: 1.26 fold enrichment (6-mer frequency, TF over GST control)
binding signal [16]: 1.29 fold enrichment (6-mer frequency, TF over GST control)
binding signal [17]: 1.19 fold enrichment (6-mer frequency, TF over GST control)
binding signal [18]: 1.38 fold enrichment (6-mer frequency, TF over GST control)

From article PMC7862700, “An all-to-all approach to the identification of sequence-specific readers for epigenetic DNA modifications on cytosine”
